Results reported in PubChem BioAssay (EPA / NIEHS).
“And” between values parts separate entries of the source, which are not always exact repeats. Equal values may be shown once. Inconclusive results are not listed. Where a structure was tested more than once in an assay, its records may differ in their call. The source made the active and inactive calls. Rule for the calls, unless noted: active = hit-call score of the fitted dose curve at least 0.9, where 1 is the maximum; inconclusive = response in the unintended direction; inactive = score below 0.9.

Legend:
[1] = ATG_TCF_b_cat_CIS: Attagene CIS-FACTORIAL HepG2 Assay for human T-Cell-Factor with beta-catenin (TCF/b-cat) (AID 2282965; active = hit-call score of the fitted dose curve at least 0.9, where 1 is the maximum; inactive = score below 0.9); conditions: HepG2 TCF/beta-catenin cis-reporter transcription, actives raise or lower the signal
How it was run: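 Measured: reporter mRNA in HepG2 transiently transfected with cis-promoter reporter units, 24 h after chemical addition. Fitting was bidirectional, DMSO as negative control.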

[2] = ATG_TAL_CIS: Attagene CIS-FACTORIAL HepG2 Assay for human TAL Basal Promoter (AID 2282966; active = hit-call score of the fitted dose curve at least 0.9, where 1 is the maximum; inactive = score below 0.9;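 note: background control endpoint measuring basal TAL promoter reporter mRNA not a specific factor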); conditions: HepG2 Attagene cis-factorial TAL promoter reporter; actives raise or lower the signal
How it was run: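 In this cell-based multiplex, HepG2 liver cells bearing cis-promoter reporter constructs are dosed for 24 hours. Total RNA is reverse-transcribed and amplified, labelled fragments are sized by capillary electrophoresis, and signal changes are fitted bidirectionally versus DMSO.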

[3] = ATG_TGFb_CIS: Attagene CIS-FACTORIAL HepG2 Assay for human Transforming Growth Factor (TGF) (AID 2282967; active = hit-call score of the fitted dose curve at least 0.9, where 1 is the maximum; inactive = score below 0.9); conditions: HepG2 Attagene CIS TGFb reporter, mRNA transcription; actives raise or lower the signal
How it was run: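 HepG2 cells transiently transfected with cis-promoter-driven multiple reporter units measure endogenous TF activity; reporter mRNA quantified at 24 h by RT-PCR, FAM labeling, HpaI digestion and capillary electrophoresis. Bidirectional fit vs DMSO.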

[4] = ATG_VDRE_CIS: Attagene CIS-FACTORIAL HepG2 Assay for human Vitamin D Receptor Element (VDRE) (AID 2282968; active = hit-call score of the fitted dose curve at least 0.9, where 1 is the maximum; inactive = score below 0.9); conditions: HepG2 VDRE cis-reporter transcription, actives raise or lower the signal
How it was run: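 In transiently transfected HepG2 liver cells, gain or loss of reporter mRNA after 24 h exposure is scored relative to DMSO, using fluorescence detection by capillary electrophoresis of RT-PCR products.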

[5] = target: Nuclear receptor subfamily 1 group I member 3 (Homo sapiens) (UniProt Q14994); assay: ATG_CAR_TRANS: Attagene TRANS-FACTORIAL HepG2 Assay for human Constitutive Androstane Receptor (CAR) (AID 2282969); conditions: HepG2 Attagene TRANS-FACTORIAL CAR reporter;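 note: activators raise reporter mRNA above DMSO so AC50 marks induction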
How it was run: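 Readout is reporter mRNA induction, quantified by fluorescent primer extension and capillary electrophoresis after RT-PCR. Cells were HepG2 transiently carrying chimeric NR-Gal4 constructs with GAL4-UAS reporters, treated for 24 h; activity scored upward from DMSO.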

[6] = target: Estrogen receptor (Homo sapiens) (UniProt P03372); assay: ATG_ERa_TRANS: Attagene TRANS-FACTORIAL HepG2 Assay for human Estrogen Receptor alpha (ERa) (AID 2282970); conditions: HepG2 Attagene TRANS ERa GAL4 reporter, mRNA
How it was run: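 After 24 h of compound treatment, RNA from HepG2 cells bearing transfected GAL4-UAS reporter constructs is converted to cDNA, amplified and fluorescently labelled. Capillary electrophoresis resolves the ERa-linked reporter; DMSO serves as negative control.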

[7] = target: Steroid hormone receptor ERR1 (Homo sapiens) (UniProt P11474); assay: ATG_ERRa_TRANS: Attagene TRANS-FACTORIAL HepG2 Assay for human Estrogen-Related Receptor alpha (ERRa) (AID 2282971); conditions: HepG2 Attagene TRANS reporter, ERRa transactivation
How it was run: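 Transfected HepG2, 24 h dosing, ERRa-Gal4 chimera driving GAL4-UAS reporter. Readout: reporter mRNA via RT-PCR plus capillary electrophoresis (fluorescence). Positive direction vs DMSO control.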

[8] = target: X-box-binding protein 1 (Homo sapiens) (UniProt P17861); assay: ATG_Xbp1_CIS: Attagene CIS-FACTORIAL HepG2 Assay for human X-box Binding Protein 1 (XBP1) (AID 2282972; active = hit-call score of the fitted dose curve at least 0.9, where 1 is the maximum; inactive = score below 0.9); conditions: HepG2 XBP1 cis-element reporter, Attagene multiplex; actives raise or lower the signal
How it was run: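 HepG2 cells transiently transfected with cis-regulated multiple reporter transcription units; endogenous transcription factor activity measured 24 hours after chemical dosing. Reporter mRNA quantified by RT-PCR, 6-FAM primer extension, HpaI digestion and capillary electrophoresis; bidirectional fitting versus DMSO.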

[9] = target: Estrogen-related receptor gamma (Homo sapiens) (UniProt P62508); assay: ATG_ERRg_TRANS: Attagene TRANS-FACTORIAL HepG2 Assay for human Estrogen-Related Receptor gamma (ERRg) (AID 2282977); conditions: HepG2 Attagene TRANS reporter, ERRg transactivation;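 note: hits increase reporter signal over DMSO so potencies reflect activators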
How it was run: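 Transient HepG2 transfectants, 24 h compound exposure, GAL4-UAS reporter mRNA by RT-PCR/6-FAM labelling/capillary electrophoresis; positive direction vs DMSO.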

[10] = target: Glucocorticoid receptor (Homo sapiens) (UniProt P04150); assay: ATG_GR_TRANS: Attagene TRANS-FACTORIAL HepG2 Assay for human Glucocorticoid Receptor (GR) (AID 2282978); conditions: HepG2 Attagene TRANS GR reporter, mRNA transcription;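 note: activators score as hits since higher reporter transcript over DMSO is fitted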
How it was run: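 After 24 h incubation with test chemical, transfected HepG2 cells were lysed for RNA; reporter cDNA was amplified, FAM-labelled, HpaI-digested and sized on a capillary analyser. Signal gain relative to DMSO was scored.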

[11] = target: Oxysterols receptor LXR-alpha (Homo sapiens) (UniProt Q13133); assay: ATG_LXRa_TRANS: Attagene TRANS-FACTORIAL HepG2 Assay for human Liver X Receptor alpha (LXRa) (AID 2282980); conditions: HepG2 Attagene TRANS reporter, LXRa transactivation
How it was run: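 Read-out: reporter transcript levels by RT-PCR plus capillary electrophoresis, fluorescence intensity. Transiently transfected HepG2, exogenous NR-GAL4 chimera, GAL4-UAS reporters; 24 h compound exposure. Activity = increase over DMSO negative control.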

[12] = target: Oxysterols receptor LXR-beta (Homo sapiens) (UniProt P55055); assay: ATG_LXRb_TRANS: Attagene TRANS-FACTORIAL HepG2 Assay for human Liver X Receptor beta (LXRb) (AID 2282981); conditions: HepG2 Attagene TRANS GAL4-LXRb reporter, mRNA
How it was run: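 Cells: HepG2, transiently transfected with GAL4-UAS reporter units plus LXRb-Gal4 fusion. Treatment: 24 h. Detection: reporter mRNA by RT-PCR, 6-FAM labelling, HpaI digestion, capillary electrophoresis.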

[13] = target: Hepatocyte nuclear factor 4-alpha (Homo sapiens) (UniProt P41235); assay: ATG_HNF4a_TRANS: Attagene TRANS-FACTORIAL HepG2 Assay for human Hepatocyte Nuclear Factor 4 alpha (HNF4a) (AID 2282982); conditions: HepG2 HNF4a transactivation reporter, mRNA readout
How it was run: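 Transfected HepG2 reporter cells are dosed for 24 h; reporter RNA is reverse-transcribed, amplified, fluorescently labelled and HpaI-digested before CE sizing. Positive-direction fit against DMSO.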

[14] = ATG_M_06_TRANS: Attagene TRANS-FACTORIAL HepG2 Assay for M06 Transcription Factor (Internal Marker) (AID 2282983); conditions: HepG2 Attagene TRANS M06 internal marker reporter
How it was run: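 After a 24 h chemical treatment of transfected HepG2, RNA underwent DNase I treatment, reverse transcription and reporter-specific PCR; labelled, HpaI-digested products were sized by capillary electrophoresis. Signal increase relative to DMSO defined activity.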

[15] = target: Transcriptional activator Myb (Homo sapiens) (UniProt P10242); assay: ATG_Myb_CIS: Attagene CIS-FACTORIAL HepG2 Assay for human Myeloblastosis (Myb) Proto-Oncogene Transcription Factor (AID 2282986; active = hit-call score of the fitted dose curve at least 0.9, where 1 is the maximum; inactive = score below 0.9); conditions: HepG2 Attagene CIS-FACTORIAL Myb reporter transcription; actives raise or lower the signal
How it was run: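 After 24 h of compound dosing, total RNA from transfected HepG2 cells is reverse-transcribed and the reporter sequences amplified, labeled and separated by capillary electrophoresis. Values come from bidirectional fitting against DMSO.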

[16] = ATG_M_19_TRANS: Attagene TRANS-FACTORIAL HepG2 Assay for M19 Transcription Factor (Internal Marker) (AID 2282974); conditions: HepG2 Attagene TRANS-FACTORIAL M19 internal marker reporter
How it was run: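 Transfected HepG2 (GAL4-UAS MRTUs), 24 h compound, TriZol RNA, DNase-treated RT, reporter PCR, FAM label, HpaI digest, CE fluorescence; gain vs DMSO.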

[17] = ATG_M_32_TRANS: Attagene TRANS-FACTORIAL HepG2 Assay for M32 Transcription Factor (Internal Marker) (AID 2282984); conditions: HepG2 Attagene TRANS M32 internal marker reporter;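 note: transcript level of a background control reporter unit measured by RT-PCR and capillary electrophoresis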
How it was run: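 Using transiently transfected HepG2 cells exposed to test chemicals for 24 h, reporter transcripts are converted to labelled cDNA fragments and quantified by capillary electrophoresis. DMSO defines the activity baseline.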

[18] = target: Nuclear receptor subfamily 4 group A member 2 (Homo sapiens) (UniProt P43354); assay: ATG_NURR1_TRANS: Attagene TRANS-FACTORIAL HepG2 Assay for human Nuclear Receptor Related Protein 1 (NURR1) (AID 2282985); conditions: HepG2 Attagene TRANS reporter, mRNA readout
How it was run: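 Cells: HepG2, transiently transfected. Exposure: 24 h. Detection: fluorescence of labelled RT-PCR products separated by capillary electrophoresis; upward fit versus DMSO.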

[19] = target: Bile acid receptor (Homo sapiens) (UniProt Q96RI1); assay: ATG_FXR_TRANS: Attagene TRANS-FACTORIAL HepG2 Assay for Farnesoid X Receptor (FXR) (AID 2282979); conditions: HepG2 Attagene TRANS FXR-GAL4 reporter transcription;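 note: hits raise reporter mRNA above DMSO so AC50 marks FXR activation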
How it was run: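 Read-out: fluorescent reporter transcripts quantified by capillary electrophoresis after RT-PCR of total RNA. Source cells were HepG2 transiently carrying chimeric NR-GAL4 plus GAL4-UAS reporter units, dosed 24 h. Activity fitted upward relative to DMSO baseline.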

[20] = ATG_GAL4_TRANS: Attagene TRANS-FACTORIAL HepG2 Assay for GAL4 (Internal Marker) (AID 2282976); conditions: HepG2 Attagene TRANS GAL4 internal marker reporter
How it was run: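 RT-PCR/capillary electrophoresis readout of reporter mRNA. HepG2, transient MRTU transfection (GAL4-UAS reporters), 24 h compound exposure. Background-control endpoint, positive direction vs DMSO baseline.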

Sequence of X-box-binding protein 1 (Homo sapiens) (P17861 whole entry, looked up): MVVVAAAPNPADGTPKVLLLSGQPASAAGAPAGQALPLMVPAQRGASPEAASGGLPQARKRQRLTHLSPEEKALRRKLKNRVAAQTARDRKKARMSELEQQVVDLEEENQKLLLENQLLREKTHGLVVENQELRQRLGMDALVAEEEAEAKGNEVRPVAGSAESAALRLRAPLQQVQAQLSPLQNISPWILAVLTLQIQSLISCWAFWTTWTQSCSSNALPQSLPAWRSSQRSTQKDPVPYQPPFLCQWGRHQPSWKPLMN
Sequence of Nuclear receptor subfamily 1 group I member 3 (Homo sapiens) (Q14994 whole entry, looked up, the tested form may be a part): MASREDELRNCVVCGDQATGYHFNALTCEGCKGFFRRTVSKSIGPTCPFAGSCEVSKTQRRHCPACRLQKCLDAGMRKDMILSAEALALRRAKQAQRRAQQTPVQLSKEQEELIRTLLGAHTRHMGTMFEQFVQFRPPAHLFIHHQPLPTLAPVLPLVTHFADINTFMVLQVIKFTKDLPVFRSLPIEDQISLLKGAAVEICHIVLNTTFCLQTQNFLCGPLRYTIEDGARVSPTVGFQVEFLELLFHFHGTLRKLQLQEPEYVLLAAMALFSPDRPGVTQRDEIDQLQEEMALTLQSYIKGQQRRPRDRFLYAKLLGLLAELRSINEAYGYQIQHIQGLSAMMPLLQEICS
Sequence of Steroid hormone receptor ERR1 (Homo sapiens) (P11474 whole entry, looked up, the tested form may be a part): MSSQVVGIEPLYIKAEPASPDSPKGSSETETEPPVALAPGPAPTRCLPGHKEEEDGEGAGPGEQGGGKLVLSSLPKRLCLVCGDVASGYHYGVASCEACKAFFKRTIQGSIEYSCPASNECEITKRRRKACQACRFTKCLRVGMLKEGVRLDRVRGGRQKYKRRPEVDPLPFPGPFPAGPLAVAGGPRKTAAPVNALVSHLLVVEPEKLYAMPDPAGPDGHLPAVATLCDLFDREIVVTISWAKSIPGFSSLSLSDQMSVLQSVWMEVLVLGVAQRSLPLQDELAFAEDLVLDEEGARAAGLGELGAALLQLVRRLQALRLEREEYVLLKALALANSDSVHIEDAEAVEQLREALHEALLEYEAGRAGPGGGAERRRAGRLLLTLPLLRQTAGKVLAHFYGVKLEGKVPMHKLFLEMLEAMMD
Sequence of Glucocorticoid receptor (Homo sapiens) (P04150 whole entry, looked up): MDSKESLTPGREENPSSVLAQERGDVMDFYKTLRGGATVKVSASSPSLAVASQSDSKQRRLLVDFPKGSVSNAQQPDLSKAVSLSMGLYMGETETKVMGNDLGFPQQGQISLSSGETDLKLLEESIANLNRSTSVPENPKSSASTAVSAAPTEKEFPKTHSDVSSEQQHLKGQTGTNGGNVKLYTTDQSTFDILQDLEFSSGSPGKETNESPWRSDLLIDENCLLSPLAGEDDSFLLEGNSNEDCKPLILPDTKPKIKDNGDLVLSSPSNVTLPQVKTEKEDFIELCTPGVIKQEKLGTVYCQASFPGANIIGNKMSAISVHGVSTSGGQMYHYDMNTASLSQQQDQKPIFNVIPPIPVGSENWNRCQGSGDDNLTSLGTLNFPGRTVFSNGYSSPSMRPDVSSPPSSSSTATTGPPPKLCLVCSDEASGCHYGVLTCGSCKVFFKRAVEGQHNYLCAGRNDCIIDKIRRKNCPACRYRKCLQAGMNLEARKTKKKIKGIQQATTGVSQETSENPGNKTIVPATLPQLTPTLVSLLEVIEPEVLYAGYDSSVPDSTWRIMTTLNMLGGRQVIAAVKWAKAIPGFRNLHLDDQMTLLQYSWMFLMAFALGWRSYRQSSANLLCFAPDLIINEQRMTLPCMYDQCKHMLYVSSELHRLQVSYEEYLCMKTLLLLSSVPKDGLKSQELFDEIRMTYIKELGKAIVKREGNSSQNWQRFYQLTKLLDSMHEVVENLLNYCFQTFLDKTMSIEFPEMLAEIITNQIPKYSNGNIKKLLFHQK
Sequence of Hepatocyte nuclear factor 4-alpha (Homo sapiens) (P41235 whole entry, looked up): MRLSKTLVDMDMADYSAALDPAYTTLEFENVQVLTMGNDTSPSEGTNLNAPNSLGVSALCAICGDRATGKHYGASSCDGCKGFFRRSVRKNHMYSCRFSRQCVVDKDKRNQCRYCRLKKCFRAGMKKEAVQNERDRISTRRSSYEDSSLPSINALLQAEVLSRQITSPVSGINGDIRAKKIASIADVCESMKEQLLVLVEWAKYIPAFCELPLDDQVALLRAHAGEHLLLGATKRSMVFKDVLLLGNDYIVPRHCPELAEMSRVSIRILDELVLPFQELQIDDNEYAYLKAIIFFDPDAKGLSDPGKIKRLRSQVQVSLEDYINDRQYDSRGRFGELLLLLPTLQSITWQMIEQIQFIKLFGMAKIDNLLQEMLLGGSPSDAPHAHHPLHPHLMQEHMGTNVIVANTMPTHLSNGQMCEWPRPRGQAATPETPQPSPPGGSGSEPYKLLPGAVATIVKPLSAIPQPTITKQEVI
Sequence of Oxysterols receptor LXR-alpha (Homo sapiens) (Q13133 whole entry, looked up, the tested form may be a part): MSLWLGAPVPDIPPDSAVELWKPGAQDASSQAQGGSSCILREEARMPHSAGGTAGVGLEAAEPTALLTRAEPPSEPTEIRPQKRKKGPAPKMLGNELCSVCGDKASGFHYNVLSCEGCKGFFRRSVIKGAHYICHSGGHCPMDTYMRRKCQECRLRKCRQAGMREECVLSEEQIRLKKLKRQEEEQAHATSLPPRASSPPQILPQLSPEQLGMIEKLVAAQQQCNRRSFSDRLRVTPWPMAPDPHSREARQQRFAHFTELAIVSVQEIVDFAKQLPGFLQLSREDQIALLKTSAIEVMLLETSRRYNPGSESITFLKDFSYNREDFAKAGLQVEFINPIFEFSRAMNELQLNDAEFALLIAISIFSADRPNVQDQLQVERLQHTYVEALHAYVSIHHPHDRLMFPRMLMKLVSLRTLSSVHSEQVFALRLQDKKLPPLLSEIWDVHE
Sequence of Nuclear receptor subfamily 4 group A member 2 (Homo sapiens) (P43354 whole entry, looked up): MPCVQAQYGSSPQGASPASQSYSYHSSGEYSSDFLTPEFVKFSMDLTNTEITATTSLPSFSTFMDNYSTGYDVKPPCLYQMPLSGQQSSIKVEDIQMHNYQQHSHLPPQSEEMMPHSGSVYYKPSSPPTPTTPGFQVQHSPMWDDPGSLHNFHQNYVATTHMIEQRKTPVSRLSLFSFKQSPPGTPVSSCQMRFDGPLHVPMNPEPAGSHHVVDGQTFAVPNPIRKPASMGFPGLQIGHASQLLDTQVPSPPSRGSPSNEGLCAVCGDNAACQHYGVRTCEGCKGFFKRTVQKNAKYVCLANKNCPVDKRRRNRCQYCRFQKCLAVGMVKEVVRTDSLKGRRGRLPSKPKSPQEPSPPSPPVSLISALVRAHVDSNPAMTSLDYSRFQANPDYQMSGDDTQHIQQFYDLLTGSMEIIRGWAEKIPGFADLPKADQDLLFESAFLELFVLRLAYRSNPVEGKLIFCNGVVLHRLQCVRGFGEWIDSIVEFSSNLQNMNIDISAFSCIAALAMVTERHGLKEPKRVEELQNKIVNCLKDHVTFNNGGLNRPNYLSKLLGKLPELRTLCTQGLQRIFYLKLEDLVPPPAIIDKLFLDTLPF
Sequence of Estrogen-related receptor gamma (Homo sapiens) (P62508 whole entry, looked up, the tested form may be a part): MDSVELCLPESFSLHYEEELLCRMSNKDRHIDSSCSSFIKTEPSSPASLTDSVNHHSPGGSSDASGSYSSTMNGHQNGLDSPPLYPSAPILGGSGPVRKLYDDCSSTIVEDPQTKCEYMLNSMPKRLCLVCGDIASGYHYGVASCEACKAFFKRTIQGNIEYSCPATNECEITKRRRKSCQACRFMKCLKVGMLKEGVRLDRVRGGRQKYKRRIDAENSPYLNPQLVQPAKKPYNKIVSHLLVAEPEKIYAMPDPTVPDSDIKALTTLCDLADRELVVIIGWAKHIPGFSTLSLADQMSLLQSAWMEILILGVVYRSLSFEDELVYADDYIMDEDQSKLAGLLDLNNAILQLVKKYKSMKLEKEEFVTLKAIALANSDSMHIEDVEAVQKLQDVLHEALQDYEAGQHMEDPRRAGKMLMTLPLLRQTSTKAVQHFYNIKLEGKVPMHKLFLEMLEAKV
Sequence of Estrogen receptor (Homo sapiens) (P03372 whole entry, looked up, the tested form may be a part): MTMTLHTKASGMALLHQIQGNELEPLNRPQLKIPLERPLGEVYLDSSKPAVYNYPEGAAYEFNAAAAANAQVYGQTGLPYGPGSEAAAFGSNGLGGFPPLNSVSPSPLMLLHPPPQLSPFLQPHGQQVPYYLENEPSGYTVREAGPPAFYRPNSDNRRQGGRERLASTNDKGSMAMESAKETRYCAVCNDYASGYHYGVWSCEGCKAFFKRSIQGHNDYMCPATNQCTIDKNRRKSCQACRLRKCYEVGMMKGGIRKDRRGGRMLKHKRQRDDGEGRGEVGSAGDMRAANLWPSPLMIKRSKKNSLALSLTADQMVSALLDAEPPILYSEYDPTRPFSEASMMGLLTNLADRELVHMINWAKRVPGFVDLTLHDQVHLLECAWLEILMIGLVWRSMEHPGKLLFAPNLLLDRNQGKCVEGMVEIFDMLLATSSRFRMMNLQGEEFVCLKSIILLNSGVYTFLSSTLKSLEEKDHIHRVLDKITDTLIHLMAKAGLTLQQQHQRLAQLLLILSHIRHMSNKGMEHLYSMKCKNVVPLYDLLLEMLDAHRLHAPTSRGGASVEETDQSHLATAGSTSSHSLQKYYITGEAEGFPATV
Sequence of Oxysterols receptor LXR-beta (Homo sapiens) (P55055 whole entry, looked up, the tested form may be a part): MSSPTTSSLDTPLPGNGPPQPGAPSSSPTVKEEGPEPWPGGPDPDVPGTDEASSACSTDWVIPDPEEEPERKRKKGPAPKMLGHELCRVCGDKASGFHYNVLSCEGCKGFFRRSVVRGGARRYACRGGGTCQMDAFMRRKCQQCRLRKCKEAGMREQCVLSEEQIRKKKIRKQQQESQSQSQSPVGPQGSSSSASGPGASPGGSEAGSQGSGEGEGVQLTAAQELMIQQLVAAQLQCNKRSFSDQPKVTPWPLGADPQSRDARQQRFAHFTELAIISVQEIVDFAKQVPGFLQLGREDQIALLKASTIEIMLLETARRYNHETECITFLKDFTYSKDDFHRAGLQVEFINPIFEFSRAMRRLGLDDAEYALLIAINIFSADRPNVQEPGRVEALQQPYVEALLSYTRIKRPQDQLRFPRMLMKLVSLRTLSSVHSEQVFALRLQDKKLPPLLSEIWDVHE

With `CCc1nn(C)c(C(=O)NCc2ccc(C(C)(C)C)cc2)c1Cl` the outcome [1] was “inactive”, the outcome [2] was “inactive” and the outcome [3] was “inactive”. The AC50 [4] was 1.91 µM (active), the outcome [5] was “inactive” and the outcome [6] was “inactive”. The outcome [7] was “inactive”, the AC50 [8] was 0.352 µM (active) and the outcome [9] was “inactive”. The outcome [10] was “inactive”, the AC50 [11] was 0.258 µM (active) and the AC50 [12] was 0.343 µM (active). The outcome [13] was “inactive”, the outcome [14] was “inactive” and the outcome [15] was “inactive”.

With `CCOC(=O)CC(SP(=S)(OC)OC)C(=O)OCC` (configuration not stated) the outcome [1] was “inactive”, the AC50 [2] was 0.00921 µM (active) and the outcome [2] was “inactive”. The outcome [3] was “inactive”, the AC50 [4] was 20.2 µM (active) and 29.4 µM (active) and the outcome [5] was “inactive”. The AC50 [6] was 68 µM (active) and 32.4 µM (active), the AC50 [8] was 100 µM (active) and the outcome [8] was “inactive”. For the same compound, the outcome [16] was “inactive”, the outcome [10] was “inactive” and the outcome [11] was “inactive”. The outcome [12] was “inactive”, the outcome [13] was “inactive” and the outcome [14] was “inactive”. The outcome [17] was “inactive” and the outcome [18] was “inactive”.

With `CC(C)C1(C)N=C(c2nc3ccccc3cc2C(=O)O)NC1=O` (configuration not stated) the outcome [1] was “inactive”, the outcome [2] was “inactive” and the outcome [3] was “inactive”. For the same compound, the outcome [4] was “inactive”, the outcome [5] was “inactive” and the outcome [6] was “inactive”. For the same compound, the outcome [7] was “inactive”, the outcome [8] was “inactive” and the outcome [9] was “inactive”. The outcome [19] was “inactive”, the outcome [11] was “inactive” and the outcome [12] was “inactive”. For the same compound, the outcome [13] was “inactive”, the outcome [14] was “inactive” and the outcome [17] was “inactive”. For the same compound, the outcome [18] was “inactive”.

In the case of `COc1nc(C)nc(NC(=O)NS(=O)(=O)c2ccccc2Cl)n1`, the outcome [1] is reported as “inactive”, the outcome [2] is reported as “inactive” and the outcome [3] is reported as “inactive”. For the same compound, the outcome [4] was “inactive”, the outcome [5] was “inactive” and the outcome [6] was “inactive”. For the same compound, the outcome [8] was “inactive”, the outcome [16] was “inactive” and the outcome [9] was “inactive”. The outcome [12] was “inactive”, the outcome [13] was “inactive” and the outcome [14] was “inactive”. For the same compound, the outcome [17] was “inactive”.

With `CCOP(=S)(OCC)SCn1c(=O)oc2cc(Cl)ccc21` the outcome [1] was “inactive”, the outcome [2] was “inactive” and the outcome [3] was “inactive”. For the same compound, the AC50 [4] was 13.8 µM (active), the outcome [5] was “inactive” and the AC50 [6] was 29.9 µM (active). For the same compound, the outcome [8] was “inactive”, the outcome [16] was “inactive” and the outcome [20] was “inactive”. The outcome [10] was “inactive”, the outcome [19] was “inactive” and the outcome [11] was “inactive”. For the same compound, the outcome [12] was “inactive”, the outcome [14] was “inactive” and the outcome [17] was “inactive”. The outcome [18] was “inactive”.

With `CCCCNC(=O)OCC#CI` the AC50 [1] was 26.8 µM (active), the outcome [1] was “inactive” and the outcome [2] was “inactive”. For the same compound, the AC50 [3] was 25.4 µM (active), the outcome [3] was “inactive” and the AC50 [4] was 37 µM (active). For the same compound, the outcome [4] was “inactive”, the outcome [5] was “inactive” and the AC50 [6] was 25.4 µM (active). The outcome [6] was “inactive”, the outcome [7] was “inactive” and the AC50 [8] was 45.5 µM (active). The outcome [8] was “inactive”, the outcome [9] was “inactive” and the outcome [10] was “inactive”. For the same compound, the outcome [19] was “inactive”, the outcome [11] was “inactive” and the outcome [12] was “inactive”. The AC50 [13] was 64.2 µM (active) and the outcome [14] was “inactive”.
